Results on one compound are retold here after PubChem BioAssay AID651871 (Sanford-Burnham Center for Chemical Genomics, 2012).

This assay relates to HL-1. Description: cardiomyocyte survival under oxidative or metabolic stress – cell-based, panel, H9c2 and HL-1, ATP luminescence, set 2, SAR follow-up (AID 651871).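 Further: cells exposed to stressor for 2 h before ATP readout; reference of the scale not given here.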 As to conditions: H9c2/HL-1 cardiomyocytes, 2-deoxyglucose stress, with 2-deoxyglucose, run 4, at 19.8 µM (top of the series).

The structures appear in SMILES notation.

`COc1ccc2c(c1OC)C(=O)N1c3ccccc3C(=O)N(Cc3cccc(Cl)c3Cl)C21` (stereo unspecified): the activity (protection/inhibition) amounted to 48.1%.
